SENP6 block: inhibitors of human SENP6 protease; Q9GZR1; Recombinant SENP6 catalytic domain, aminoluciferin luminescence; inhibition, % at 10 µM; 1.8% of 330,000 active; AID 2599;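 active = inhibition above about 50% at the single tested dose, limit read from the data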;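 also: plate controls were DMSO wells with enzyme for no effect and DMSO wells lacking enzyme for full effect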
PPC-1+TRAIL kill: PPC-1 cancer cell killing with TRAIL present; AID 1443; PPC-1 cells + TRAIL, ATPLite viability luminescence; 0.41% of 220,000 active; cell killing (% activity), % at 4 µM or 5 µM;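 active = cell killing above 50% in the first pass at 4 µM, then a duplicate retest at 5 µM averaging 50% or more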;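 also: plate controls were cells with TRAIL plus DMSO for no effect and medium-only wells lacking cells for full effect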
SENP8 block-1: blocks human SENP8 cleavage of Nedd8 substrate; Q96LD8; recombinant SENP8, Nedd8 substrate fluorescence; inhibition, % at 20 µM; 0.64% of 360,000 active; AID 602440; in the data active = inhibition mostly above about 40%, no sharp cut-off; inactive = mostly below about 27%
SENP7 block: inhibitors of human SENP7 protease | recombinant SENP7, Z-RLRGG-aminoluciferin luminescence, 40 min | AID 434973 | inhibition, % at 5 µM | Q9BQF6 | 1.5% of 330,000 active;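 active = inhibition above about 50% at the single test dose, limit read from the data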;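 also: plate controls were DMSO with enzyme for no effect and no enzyme buffer wells for full effect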
Target sequence (Q9BQF6 706-1050 limits assumed): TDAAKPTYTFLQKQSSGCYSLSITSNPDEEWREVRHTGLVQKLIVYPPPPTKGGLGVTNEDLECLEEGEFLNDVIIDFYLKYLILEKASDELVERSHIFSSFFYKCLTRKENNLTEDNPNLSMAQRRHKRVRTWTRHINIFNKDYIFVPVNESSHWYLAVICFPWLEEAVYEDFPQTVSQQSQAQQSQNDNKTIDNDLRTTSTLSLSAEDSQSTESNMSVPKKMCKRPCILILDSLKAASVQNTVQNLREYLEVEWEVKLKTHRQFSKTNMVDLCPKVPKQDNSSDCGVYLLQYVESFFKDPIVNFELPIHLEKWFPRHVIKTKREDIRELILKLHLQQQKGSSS
C8 TRAIL sens: caspase-8 TRAIL sensitization. AID 624354. 1% of 360,000 active. NB7+C8 cells + TRAIL, ATPlite viability luminescence. inhibition (viability loss, TRAIL sensitization), % at 10 µM;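 active = compounds causing at least 50% loss of cell viability in the single-dose screen, relative to plate controls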
SENP8 block-2: blocks the human protease SENP8. Q96LD8. purified SENP8, Z-RLRGG-aminoluciferin cleavage, luminescence. inhibition, % at 10 µM. 1.2% of 330,000 active; in the data active = inhibition above about 50%
* marks the source's active call; other numbers are inactive results; i = inactive; . = not tested or not shown. Shown are actives, neighbours in structure and some others; about 3% of the full set was active somewhere.

SMILES	SENP6 block	PPC-1+TRAIL kill	SENP8 block-1	SENP7 block	C8 TRAIL sens	SENP8 block-2
CCN(C(=O)COC(=O)c1cc2ccccc2cc1OC)c1c(N)n(Cc2ccccc2)c(=O)[nH]c1=O	.	.	i	.	-9.0	.
CCn1c(O)c(/C=C2\C=NN=C2c2ccccc2)sc1=S	-9.0	28.1	29.2	-2.9	30.2	-4.3
FC(F)(F)c1nnc(-c2ccccc2)nc1Sc1ccccc1	-4.0	10.0	17.1	-7.8	9.3	-0.8
O=C(/C=C/c1ccco1)Nc1ccc(C(=O)N2CCOCC2)cc1	14.0	20.9	7.3	1.2	0.7	-4.6
O=C1CCC(/C=C/c2ccccc2)=NN1Cc1ccccc1	-10.1	11.5	-20.3	-5.9	-3.6	-2.7
NC(=O)c1ccc(N2CCCCCC2)c([N+](=O)[O-])c1	-0.1	-5.9	18.5	-3.6	3.9	3.4
Cc1ccc(NC(=O)Cn2c(=O)oc3ccccc32)c(C)c1	-2.2	.	25.6	4.5	4.0	-9.1
Cc1cc(NC(=O)c2ccc3c(c2)OCO3)no1	5.7	19.2	12.2	14.4	50.8*	-9.0
O=C(Nc1nc(=O)c2ccccc2s1)c1ccc(Cl)cc1	6.5	28.6	24.5	26.9	66.8*	-21.8
CCC(C)N(CC(=O)Nc1cccc(C)c1C)C(=O)CCl (configuration not stated)	3.1	8.9	17.0	-1.7	96.8*	3.5
COc1ccccc1C(=O)Nc1ccnn1C1CCN(C(=O)c2ccoc2C)CC1	-7.3	.	-1.8	-3.1	-21.7	3.1
N#Cc1ccccc1NC(=O)COC(=O)COc1ccccc1[N+](=O)[O-]	-12.1	-4.9	-27.1	3.3	16.6	1.9
Cc1ccc2oc(/N=C(\N)NC(=O)C3CC3)nc2c1	21.2	28.6	13.8	0.2	50.5*	-1.9
CCOC(=O)c1c(C)[nH]c(N=Nc2ccc(OC)cc2)c1C	61.3*	12.6	49.4*	17.2	-3.2	33.5
CN(C(=O)CSc1nnc(NC2CCCCC2)s1)C1CCS(=O)(=O)C1 (configuration not stated)	-3.1	21.2	17.0	3.0	-5.0	1.4
N#Cc1c(N2CCSCC2)nsc1-c1ccccc1Cl	.	.	5.4	.	-5.6	.
NC(=S)NN=Cc1nccc2c(N)cccc12	.	.	62.0*	.	21.2	.
O=C(c1ccco1)N(Cc1cc2ccccc2[nH]c1=O)C1CCCCC1	9.4	19.5	-38.3	1.8	-8.8	6.6
CCN1CCN(c2nc(N)c([N+](=O)[O-])c(Nc3cccc(C)c3)n2)CC1	-8.6	24.3	18.7	-6.8	3.8	-7.7
O=S(=O)(/C(=C\c1ccc(C(F)(F)F)cc1)c1nc2ccccc2[nH]1)c1ccccc1	.	.	-13.9	.	84.9*	.
CC(=O)O[C@@]12CO[C@@H]1C[C@H](O)[C@@]1(C)C(=O)[C@H](O)C3=C(C)[C@@H](OC(=O)[C@H](O)[C@@H](NC(=O)OC(C)(C)C)c4ccccc4)C[C@](O)([C@@H](OC(=O)c4ccccc4)[C@H]21)C3(C)C	-4.2	1.9	.	-5.6	.	12.2
CC1(C)Cc2c(cnn2-c2ccc(F)cc2)C(NC(=O)CN2CCCCC2=O)C1 (configuration not stated)	-4.8	.	1.1	3.8	-19.3	-3.1
O=C(O)CSc1ccc(NC(=O)Nc2ccccc2F)cc1	-5.5	2.4	15.0	98.5*	15.3	95.3*
C/C(=N\NC(=O)c1ccncc1)c1cccc(NC(=O)c2ccc(C(C)(C)C)cc2)c1	-1.4	.	9.7	-13.0	79.8*	-15.2
COc1ccccc1N(Cc1ccccc1)S(=O)(=O)c1cccc(C(=O)Nc2cc(C)ccn2)c1	42.0	.	11.4	-1.7	61.3*	25.9
O=C(O)c1cc(NC(=O)c2ccc([N+](=O)[O-])cc2)cc(NC(=O)c2ccc([N+](=O)[O-])cc2)c1	12.0	.	19.7	-0.9	1.1	-13.0
Cc1ccc2c(c1)c1ccc3c(c1n2C)C(=O)C=CC3=O	-11.8	20.3	-285.6	4.8	58.5*	-19.6
COc1ccc(NC(C)C(=O)N/N=C/c2ccccc2OCc2ccc(Br)cc2)cc1 (configuration not stated)	16.0	-18.2	28.3	5.2	1.7	8.9
O=C(CCl)Nc1cccc(Oc2ccccc2)c1	-11.4	5.1	22.7	-9.1	87.2*	-13.5
O=c1[nH][nH]c2c(N=Cc3ccccc3O)ccc(F)c12	.	-5.5	47.2*	.	19.0	.

Compound activity: PubChem BioAssay, Sanford-Burnham Center for Chemical Genomics
